# Tau fibril ThT = inhibitors of human tau fibril formation, thioflavin T binding; recombinant tau K18 P301L, heparin-induced fibrillization, ThT fluorescence; Potency, µM (series often up to 57.4 µM), for the others: at the highest dose activity, negative = inhibition, usual class: inhibitors; 2.1% of 270,000 active; further: nearly all actives have a fitted effect of over 55% in size
# Target sequence (P10636 561-689 P618L limits assumed): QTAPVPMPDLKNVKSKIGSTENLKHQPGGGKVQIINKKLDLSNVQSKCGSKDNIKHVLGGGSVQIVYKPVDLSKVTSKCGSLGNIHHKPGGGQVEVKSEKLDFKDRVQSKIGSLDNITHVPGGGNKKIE
#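 Fibril formation assay: tau K18 P301L at 15 uM with trace Alexa 594 label, heparin inducer 20 uM, pH 7 sodium acetate buffer, 37 C for 6 hr; endpoint ThT signal.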
# Tau fibril FP = blocks human tau fibril formation measured by polarization. P10636. K18 P301L tau heparin fibrillization, Alexa594 FP, 6 h. Potency, µM (highest dose often 57.7 µM), for inactives: at the highest dose activity, negative = inhibition, usual class: inhibitors. 0.39% of 280,000 active; further: nearly all actives have a fitted effect of over 55% in size
#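 FP of Alexa 594-tau after heparin (20 uM) induction. Substrate: human K18 P301L, 15 uM unlabeled, 0.24 uM labeled. Buffer 100 mM sodium acetate pH 7. 6 hr, 37 C.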
# ALDH1A1 inh = inhibitors of human aldehyde dehydrogenase 1A1. Purified ALDH1A1, NADH fluorescence, propionaldehyde substrate. Potency, µM (titrated, usually from 75.3 µM), for inactives: at the highest dose activity, negative = inhibition, actives largely listed as inhibitors. 7.3% of 220,000 active. P00352; active means well fitted inhibition curve with a large enough effect, not every such curve was filed as active; inconclusive means small, poorly fitted or top-dose-only effect, or another doubt; inactive means no such curve, though single readings can be large or run the other way;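 further: plate controls were no enzyme wells and a reference inhibitor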
# HPGD inh = blocks human HPGD enzyme activity | P15428 | purified HPGD, NADH fluorescence kinetic, PGE2 substrate | Potency, µM, for inactives: at the top dose activity change, negative = inhibition, actives largely listed as inhibitors | 4.3% of 150,000 active | AID 894; active means well fitted inhibition curve with a large enough effect, not every such curve was filed as active; inconclusive means small, poorly fitted or top-dose-only effect, or another doubt; inactive means no such curve, though single readings can be large or run the other way
# Target sequence (P15428 whole entry, looked up): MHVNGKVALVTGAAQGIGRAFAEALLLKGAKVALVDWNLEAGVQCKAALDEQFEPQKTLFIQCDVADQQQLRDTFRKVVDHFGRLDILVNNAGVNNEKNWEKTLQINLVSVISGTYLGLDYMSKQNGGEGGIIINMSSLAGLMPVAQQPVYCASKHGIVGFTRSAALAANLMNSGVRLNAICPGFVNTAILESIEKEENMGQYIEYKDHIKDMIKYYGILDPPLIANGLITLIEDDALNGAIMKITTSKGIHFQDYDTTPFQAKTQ
#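 20 nM HPGD preincubated 15 min at room temperature with compound in 50 mM Tris-HCl pH 8, 0.01% Tween 20. Started with 1 mM NAD+ and 30 uM prostaglandin E2; NADH fluorescence (360/450 nm) read 5 times over 30-s intervals, last minus first.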
# NPSR antagonist = neuropeptide S receptor (human) antagonism, cAMP; CHO-NPSR cells, cAMP TR-FRET, antagonist mode; Q6W5P4; 1% of 220,000 active; Potency, µM (series often up to 38.3 µM), inactives show at the top dose activity change, negative = inhibition, most hits filed as inhibitors; further: nearly all actives have a fitted effect of over 50% in size
# Tau fluor counter = counter-screen for tau fibril formation inhibitors; tau K18 P301L Alexa594 fluorescence, heparin fibrillization; Potency, µM (titrated, usually from 57.7 µM), for the others: top-dose activity change, negative = decrease; 0.93% of 280,000 active; AID 1463; further: nearly all actives have a fitted effect of over 55% in size
#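 Human tau K18 P301L (15 uM unlabeled, 0.24 uM Alexa 594-labeled) in 100 mM sodium acetate pH 7 with 20 uM heparin, 6 hr at 37 C. ThT 30 uM added, 1 hr ambient; Alexa 594 FP and total fluorescence read at 555/632 nm.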
# * hit, by the source's call; ? = inconclusive; · = no result given; [ ] = dose if it differs, or a comment. The list is not random: actives were taken first. Their share in the collection is about 9.5%. Unless noted, the call rests on the fitted dose curve; in most records, active means well fitted curve in the direction sought with a large enough effect; inconclusive means small, poorly fitted or top-dose-only effect, or another doubt; inactive means no such curve, though single readings can be large; an effect the other way counts as inactive or inconclusive. Unless noted, on the % scale 0 is the no-effect control and ±100 the full control effect; potency means the concentration at half of the fitted maximal effect.
SMILES,Tau fibril ThT,Tau fibril FP,ALDH1A1 inh,HPGD inh,NPSR antagonist,Tau fluor counter
COc1ccccc1NC(=O)C(=O)NNS(=O)(=O)c1ccc2ccccc2c1,·,1.8%,·,·,0.5%,-13.8%
CON1C(=O)C(=O)N(OC)C(C)(C)C1(C)C,-1.4%,3.0%,20µM*,1.3%,23.2%,3.2%
CC(C)c1onc(C(=O)N2CCN(Cc3ccccc3)CC2)c1[N+](=O)[O-],0.5%,-2.5%,2.51µM*,-7.9%,14.2%,-1.5%
O=C(CSc1cccc[n+]1[O-])Nc1ccc(C(F)(F)F)cc1[N+](=O)[O-],-6.2%,0.4%,?,·,7.2%,-2.7%
O=C(CSc1nnc(Cn2c(=O)sc3ccccc32)n1-c1ccccc1)Nc1nccs1,-17.6%,4.0%,?,-27.1%,5.0%,-12.6%
Cc1onc(-c2ccccc2Cl)c1C(=O)Nc1cccnc1,-0.2%,3.1%,22.4µM*,-14.4%,-5.9%[46.1 µM],1.8%
CCOc1ccc(OCCN2CCCCC2)cc1,-1.8%,-4.6%,-5.7%,0.2%,8.4%,2.8%
CC(=O)Cc1nsc(Nc2ccc(F)cc2)n1,-9.3%,-3.3%,-4.1%,·,2.5%,-14.9%
O=C(O)C(c1ccccc1)N1C(=O)/C(=C/c2cccs2)SC1=S (stereo unspecified),?,-8.1%,?,·,29.1%,-14.8%
CC1CCCN(C(=O)CSc2nnc(-c3c[nH]c4ccccc34)o2)C1 (stereo unspecified),-3.1%,1.5%,14.1µM*,15.8µM*,-25.6%[46.1 µM],-19.5%
Cc1cc2cc(CNC(=O)c3cccs3)ccc2n1C,15.7%,8.4%,-10.5%,2.82µM*,-27.4%,13.6%
COc1ccc(NC(=S)Nc2ccc3nsnc3c2)cc1,11.2µM*,-17.4%,22.4µM*,-4.3%,-56.6%,?
Cc1ccc(C)c(N2CCN(C(=O)Nc3cn(CC(C)C)c(=O)c4ccccc34)CC2)c1,?,3.5%,·,·,·,-16.7%
Cc1ccc(CSc2nc3ccncc3n2CC(=O)Nc2cc(C)cc(C)c2)cc1,-4.2%,?,-12.1%,-13.3%,3.16µM*,?
CCOc1ccccc1NC1=C(Cl)C(=O)N(c2ccc(OC)cc2)C1=O,?,-5.8%,7.8%,-17.9%,-11.0%,-28.3%
CC(=O)NC(Cc1cccc(F)c1)C(=O)NC1CCN(c2nnnn2-c2ccccc2)CC1 (stereo unspecified),-1.2%,-2.9%,1.41µM*,·,-6.7%,-6.7%
CC1(C)CC(=O)C(C2C3=C(CC(C)(C)CC3=O)Oc3ccccc32)=C(O)C1 (stereo unspecified),-17.8%,-7.5%,28.2µM*,-7.7%,-12.9%[46.1 µM],-15.9%
COc1ccc2c(c1)C(=O)[C@H](OC(=O)Nc1cc(OC)c(OC)c(OC)c1)[C@@H](c1ccc(OC)c(Br)c1)O2,-9.0%,8.8%,4.3%,-8.3%,·,-18.1%
N#Cc1cccc(NC(=O)N2CCC3(CC2)CCN(C(=O)c2ccco2)CC3)c1,·,·,10µM*,-8.6%,·,·
O=C(COc1ccc([N+](=O)[O-])cc1)NCCC1=CCCCC1,-10.6%,-4.2%,10µM*,-11.5%,-3.4%,-13.1%
CCOc1ccc(CCNC(=O)CN2C(=O)c3cccnc3Oc3ccc(Cl)cc32)cc1,-11.4%,5.8%,·,·,·,-15.8%
Cc1ccc(/C=N/n2c(C3CCCCC3)n[nH]c2=S)o1,-10.0%,-19.6%,?,28.2µM*,4.8%,-10.1%
O=C(CCN1C(=O)C2CC=C(Cl)CC2C1=O)NCc1ccco1 (stereo unspecified),?,-9.4%,22.4µM*,-17.8%,-5.6%[46.1 µM],-3.1%
COc1ccc(/C=C(\C#N)C(=O)NCc2cccs2)cc1OC,-6.0%,-8.0%,1.2%,-13.9%,1.4%,-13.9%
CCN(CC)S(=O)(=O)c1cccc(-c2nnc(-c3ccc(C)cc3)o2)c1,3.6%,-4.8%,11.2µM*,-23.2%,-26.5%[46.1 µM],-3.4%
SMILES,Tau fibril ThT,Tau fibril FP,ALDH1A1 inh,HPGD inh,NPSR antagonist,Tau fluor counter
S=c1[nH]nc(-c2ccncc2)n1/N=C/c1cccc2ccccc12,-1.1%,-1.8%,-7.0%,0.316µM*,-10.5%,-1.7%
CCCC(O)(CCN1CCOCC1)c1ccc(Cl)cc1 (stereo unspecified),-0.7%,-2.1%,·,·,-7.1%,-5.5%
CCOc1cccc(C(=O)NC(=S)Nc2ccccc2)c1,?,-5.3%,17.8µM*,-19.6%,-3.2%,-24.5%
CCOC(=O)c1ccc(NC(=O)CSc2nnc(CNc3ccc(OC)cc3)n2C)cc1,14.1µM*,?,12.6µM*,-15.7%,2.8%[7.67 µM],-28.1%
CCCn1[nH]cc(SC)c(=O)c1=O,-1.4%,3.1%,22.4µM*,-6.3%,-12.7%[46.1 µM],0.8%
COC(=O)C1=C(C)N(Cc2ccccc2)C2=C3C(=O)OCCC3[C@@](O)(C(=O)OC)C(=O)N2C1c1ccccc1 (stereo partly specified),-10.7%[11.5 µM],-10.2%[11.6 µM],6.9%[13.5 µM],·,·,-10.0%[11.6 µM]
COc1ccc(C(=O)NN2C(=O)C3C4C=CC(O4)C3C2=O)cc1 (stereo unspecified),-3.8%,-1.4%,7.94µM*,4.3%,-10.1%[46.1 µM],0.8%
CCOC(=O)c1ccc(NC(=O)Cn2cc3c(n2)CCC(C)C3)cc1 (stereo unspecified),-5.4%,-1.4%,10.5%,-0.4%,-12.8%[46.1 µM],-3.7%
CCOC(=O)c1c(C)cc(O)c(C)c1O,-3.2%,-7.1%,1.0%,-9.4%,·,-8.3%
COc1ccc(C(=O)N/N=C/C(C)c2ccccc2)cc1OC (stereo unspecified),-6.6%,5.7%,-3.8%,-7.6%,-12.9%[46.1 µM],-5.2%
Nc1cnn(C2CCCO2)c(=O)n1 (stereo unspecified),2.4%,1.1%,?,-19.1%,-22.6%[46.1 µM],-3.7%
O=C(CCNS(=O)(=O)c1cccc2nonc12)NC1CCCc2ccccc21 (stereo unspecified),-8.2%,1.8%,14.1µM*,-4.9%,-8.9%[46.1 µM],-5.7%
COc1cccc(C2C(C(=O)c3sc(C)nc3C)=C(O)C(=O)N2CCN2CCOCC2)c1 (stereo unspecified),-7.1%,7.3%,20µM*,-21.8%,5.7%[46.1 µM],7.7%
C=C(C)CC1(c2ccccc2)Oc2ccccc2-c2nc3cc(Cl)c(Cl)cc3nc21 (stereo unspecified),-3.4%[11.5 µM],-9.1%[11.6 µM],-16.5%[13.5 µM],·,·,-0.2%[11.6 µM]
Cc1ccc(S(=O)(=O)c2cnc(SCC(=O)Nc3cc(C)cc(C)c3)nc2N)cc1,?,?,·,·,·,-25.1%
O=C(Nc1ccc(Cl)c(Cl)c1)N1CCSC1c1ccco1 (stereo unspecified),-13.5%,?,5.01µM*,22.4µM*,?,?
CC(C)CC(NC(=O)OCC1c2ccccc2-c2ccccc21)C(=O)O (stereo unspecified),-0.2%,-4.7%,8.91µM*,-8.9%,·,5.0%
CCn1nnnc1-c1ccc(OC)c(S(=O)(=O)Nc2ccc(C(=O)OC)cc2)c1,-0.7%,1.6%,7.08µM*,-7.5%,-12.5%[46.1 µM],-1.9%
Cc1nn(CCC(=O)NCc2cccc(Br)c2)c(=O)c2nn(-c3ccccc3)c(C)c12,12.1%,-9.0%,·,·,·,5.4%
COc1ccc(OC)c(-c2c3cc(O)c(=O)cc-3oc3cc(O)c(O)cc23)c1,3.16µM*,15.8µM*,?,14.1µM*,-25.9%,?
O=c1c2c3c(sc2n(CCN2CCOCC2)c(=O)n1Cc1ccco1)CCCCC3,-15.8%,-2.8%,7.94µM*,-14.4%,-51.3%[46.1 µM],-3.2%
Cc1ccc2sc(NNC(=O)c3cc(=O)c4ccccc4o3)nc2c1C,3.98µM*,-14.3%,12.6µM*,·,-22.8%,?
